In PubChem BioAssay (NCATS):
Inconclusive results are not listed. Where a call stands in place of a potency, no number is given. Calls of active or inactive are those of the source. Calls follow the shape of the dose curve; as a rule, active = well fitted inhibition curve with a large enough effect; inconclusive = small, poorly fitted or top-dose-only effect; inactive = no such curve, though single readings can be large or run the other way.

Experiments:
[1] = tested on: Zika virus NS2B-NS3 protease (unlinked complex); experiment: Primary screen GU Rhodamine qHTS for Zika virus inhibitors: Unlinked NS2B-NS3 protease assay (AID 1347159); also: nearly all actives have a fitted effect of over 60% in size
Method in brief: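 Unlinked NS2B/NS3, 25 nM; Rhod110 peptide, 1.5 microM; compounds, up to 114 microM. Reaction run 15 min at RT in 10 mM Tris-HCl pH 8.0, 0.01% Tween 20; kinetic fluorescence change fitted with a 4-parameter Hill model.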

[2] = tested on: Zika virus NS2B-NS3 protease (linked construct); experiment: Primary screen NINDS Rhodamine qHTS for Zika virus inhibitors (AID 1347160); also: nearly all actives have a fitted effect of over 55% in size
Method in brief: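 Single-chain NS2B-NS3 protease, 25 nM, pH 8.0; compounds preincubated 15 min. Activity: Rhodamine110 release from 1.5 microM substrate over 15 min, room temperature, data fitted to 4-parameter Hill.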
Potency is read from the fitted curve at half-maximal effect.

| SMILES | Potency [1] | Potency [2] |
| --- | --- | --- |
| C/C=C/C=C/c1cc2c(C=O)c(O)c(CC=C(C)C)cc2o1 | 12.6 µM (active) | 17.8 µM (active) |
| CC(=O)O[C@H]1C[C@H](OC(C)=O)[C@]2(C)[C@H](CC[C@@]34O[C@@H]3C3=C(C)C(=O)O[C@@H]3C[C@H]42)C1(C)C | inactive | inactive |
| COc1ccccc1C(=O)Nc1cccc(NC(=O)c2cccc(C)c2)c1 | inactive | inactive |
| CNc1cccc(CCOc2ccc3c(c2)CN(CC(F)(F)F)C(=O)[C@H](CC(=O)O)C3)n1 | inactive | inactive |
| O=C(NCCO)c1cccc(-c2cc(Nc3ccc(OC(F)(F)F)cc3)ncn2)c1 | inactive | inactive |
| Cc1ccc(-c2cn3c4c(sc3n2)CCCC4)cc1 | inactive | inactive |
| COc1cc(NC(=O)c2cc(C3CC3)on2)c(OC)cc1Cl | inactive | inactive |
| NC(=O)c1ccccc1Nc1ccnc(Nc2cccc(O)c2)n1 | inactive | inactive |
| COc1ccc2c(NC(=O)Nc3cccc(C(F)(F)F)n3)ccnc2c1 | inactive | inactive |
| CC[C@@H](C)Nc1cc(C(=O)NC2CC3CC[C@@H](C2)N3c2ccc(C(=O)C3CC3)cn2)c(C)cc1C(N)=O (stereo partly specified) | inactive | inactive |
| CC(C)(C)c1ccc(NC(=O)N2CCN(c3ncccc3Cl)CC2)cc1 | inactive | inactive |
| C=C1C(=O)O[C@@H]2/C=C(/C)[C@@H](OC(C)=O)C/C=C(\C)C[C@@H](OC(=O)/C(=C/CO)CO)[C@@H]12 | inactive | inactive |
| COc1cc(O)c2c(c1)C1OC1C[C@H](O)[C@H](O)C(=O)/C=C\C[C@H](C)OC2=O (stereo partly specified) | inactive | inactive |
